# Source: PubChem BioAssay (Center for Chemical Genomics, University of Michigan)
# Dicer processing: blocks human Dicer maturation of pre-miR-21. Q9UPY3. cat-ELCCA pre-miR-21 Dicer processing, chemiluminescence; hits give high values. z-score at 25 µM. hit rate 6% among 47,000; in the data active means z-score above about 3, passing the limit was not always enough;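 further: plate controls were vehicle for no effect and no enzyme for full effect; higher signal means more uncleaved substrate so more Dicer inhibition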
# Target sequence (Q9UPY3 whole entry, looked up): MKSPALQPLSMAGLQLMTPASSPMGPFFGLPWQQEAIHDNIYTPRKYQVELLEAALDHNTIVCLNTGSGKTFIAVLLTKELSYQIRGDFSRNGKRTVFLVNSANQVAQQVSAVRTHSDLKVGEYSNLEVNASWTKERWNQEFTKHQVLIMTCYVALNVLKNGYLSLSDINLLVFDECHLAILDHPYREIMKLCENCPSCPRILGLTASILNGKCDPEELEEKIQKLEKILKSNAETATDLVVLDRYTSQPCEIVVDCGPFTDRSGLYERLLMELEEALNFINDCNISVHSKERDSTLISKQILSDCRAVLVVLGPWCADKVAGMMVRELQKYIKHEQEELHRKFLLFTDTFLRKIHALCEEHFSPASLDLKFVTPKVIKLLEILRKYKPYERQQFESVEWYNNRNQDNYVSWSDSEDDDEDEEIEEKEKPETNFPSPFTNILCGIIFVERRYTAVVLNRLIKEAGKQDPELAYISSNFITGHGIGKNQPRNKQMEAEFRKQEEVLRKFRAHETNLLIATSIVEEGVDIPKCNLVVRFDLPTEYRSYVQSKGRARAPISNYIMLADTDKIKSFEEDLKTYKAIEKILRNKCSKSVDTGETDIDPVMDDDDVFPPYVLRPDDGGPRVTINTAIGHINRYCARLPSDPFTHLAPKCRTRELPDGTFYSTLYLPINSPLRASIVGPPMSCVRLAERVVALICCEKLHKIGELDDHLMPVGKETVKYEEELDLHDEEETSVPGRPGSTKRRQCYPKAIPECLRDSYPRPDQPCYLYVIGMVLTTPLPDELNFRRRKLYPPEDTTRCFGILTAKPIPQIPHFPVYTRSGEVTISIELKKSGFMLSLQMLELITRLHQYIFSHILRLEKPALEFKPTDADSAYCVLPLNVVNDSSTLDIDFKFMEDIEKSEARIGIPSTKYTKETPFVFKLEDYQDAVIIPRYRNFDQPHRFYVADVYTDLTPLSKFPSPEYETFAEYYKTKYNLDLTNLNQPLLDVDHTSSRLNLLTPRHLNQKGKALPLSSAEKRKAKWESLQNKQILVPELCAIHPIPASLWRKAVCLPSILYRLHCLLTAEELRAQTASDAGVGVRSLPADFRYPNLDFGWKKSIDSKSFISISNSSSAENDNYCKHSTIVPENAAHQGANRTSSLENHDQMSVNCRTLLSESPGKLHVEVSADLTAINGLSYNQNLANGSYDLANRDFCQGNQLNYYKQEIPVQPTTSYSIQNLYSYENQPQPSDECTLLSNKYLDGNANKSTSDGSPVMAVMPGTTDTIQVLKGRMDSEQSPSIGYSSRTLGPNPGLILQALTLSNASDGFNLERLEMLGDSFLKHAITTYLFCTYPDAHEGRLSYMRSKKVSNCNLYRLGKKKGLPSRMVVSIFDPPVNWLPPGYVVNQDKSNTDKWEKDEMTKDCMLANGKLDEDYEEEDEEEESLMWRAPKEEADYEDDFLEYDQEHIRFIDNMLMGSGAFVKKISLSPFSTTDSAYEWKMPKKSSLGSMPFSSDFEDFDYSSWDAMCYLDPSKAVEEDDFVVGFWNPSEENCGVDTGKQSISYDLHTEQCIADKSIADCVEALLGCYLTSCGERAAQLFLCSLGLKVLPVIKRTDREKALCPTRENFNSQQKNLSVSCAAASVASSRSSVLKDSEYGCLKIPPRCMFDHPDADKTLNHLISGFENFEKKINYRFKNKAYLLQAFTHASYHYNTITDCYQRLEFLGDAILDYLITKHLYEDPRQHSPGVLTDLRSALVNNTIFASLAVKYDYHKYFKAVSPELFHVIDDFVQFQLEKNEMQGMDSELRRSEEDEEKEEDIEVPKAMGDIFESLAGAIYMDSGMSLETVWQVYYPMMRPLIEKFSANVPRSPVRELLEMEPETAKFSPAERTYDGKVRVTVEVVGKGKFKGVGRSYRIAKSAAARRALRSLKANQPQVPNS
# * = called active by the depositor. The sample as a whole holds a higher share of hits than the screen did.
SMILES,Dicer processing
c1ccc(-c2csc(-c3nc(-c4ccccc4)cs3)n2)cc1,2.9
CC1(C)S[C@H](CNC(=O)Cc2ccccc2)N[C@H]1C(=O)O,4*
Cc1n(CC(=O)c2ccc(F)cc2)c2ccccc2[n+]1C,4.8*
Cc1onc(-c2c(Cl)cccc2Cl)c1C(=O)NC(C)(C)CC(C)(C)C,0.53
Brc1ccc2c(c1)CN(C1CCCCC1)CO2,1.5
CCOC(=O)CCCCCN1C(=O)S/C(=C/c2ccc(OC)cc2)C1=S,0.37
CC1=C(C(N)=O)C(c2ccc(Cl)cc2)n2nc(-c3ccc(N(C)C)cc3)nc2N1 (stereo not given),-2.3
COc1cccc(C(=O)/C=c2\[nH]c(=O)/c(=C\c3ccccc3)s2)c1,0.93
O=C1c2ccccc2-c2cccc(C(=O)N3CCCCC3)c21,-1.2
Cc1ccc(NC(=S)Nc2ccccc2C)c(C)c1,2.5
Cc1nc2ccccc2n1C1CC(=O)N(c2ccc(F)cc2)C1=O (stereo not given),0.57
CCC1C2=C(CCCC2=O)NC2=C1C(=O)CCC2,0.37
CC1=C(C(=O)OCCc2ccccc2)C(c2ccc3c(c2)OCO3)C2=C(CC(C)(C)CC2=O)N1 (stereo not given),1.5
NCCc1nnc(SCc2cccc(Cl)c2)o1,0.36
CCCn1c(=O)c(C#N)cn(-c2ccc(Cl)cc2)c1=O,2.6
O=[N+]([O-])c1ccc2c(c1)CCN2C(=S)Nc1ccccc1Cl,1.1
CC1CCCCN1C(=O)C1c2ccccc2Oc2ccccc21 (stereo not given),1
CCCCCC1(C(=O)OCC)CC(C)(c2csc(N)n2)OC1=O (stereo not given),-0.97
CCCCOc1c(Nc2cccc(OC)c2)c(=O)c1=O,8.7
CCOC(=O)c1oc2cccc(OC(C)=O)c2c1C,5.7*
CC1=C(C(=O)OC2CCCCC2)C(c2coc3ccc(C)cc3c2=O)C2=C(CC(C)(C)CC2=O)N1 (stereo not given),1.1
CCOC(=O)C(C)c1ccc2cc(OC)ccc2c1 (stereo not given),4.6*
O=[N+]([O-])c1c(Nc2ccc(Cl)cc2)ncnc1Nc1ccc(Cl)cc1,3.5*
O=C1C(=C2C(c3cccs3)C(c3ccccc3)=NN2c2ccccc2)C(=O)c2ccccc21 (stereo not given),-2.2
C#Cc1cccc(-n2nnc(-c3ccccc3)c2C)c1,0.21
SMILES,Dicer processing
CC(C)C1Oc2ccc(Cl)cc2C2CC(c3ccccc3O)=NN21 (stereo not given),-0.15
Cc1c([N+](=O)[O-])c(/C=C/N(C)C)nn1C,1.3
Nc1ccc2nc(-c3cccnc3)[nH]c2c1,0.6
COc1ccc(/C=N/NC(=O)c2sc(=S)n(-c3ccccc3)c2N)cc1,-0.24
CCN1C(=O)C2(/C(=C(/O)c3ccc(C)c(F)c3)C(=O)C(=O)N2CCN2CCOCC2)c2ccccc21 (stereo not given),-1.4
COc1ccc(N2CCN(S(=O)(=O)c3ccc(Cl)cc3)CC2)cc1,0.4
COCc1[nH]nc2c1C(c1cccc(Br)c1)C(C#N)=C(N)O2 (stereo not given),-2.6
CCOC(=O)C(NCCc1ccccc1)(NC(C)=O)C(F)(F)F (stereo not given),0.6
Cc1ccc(C2CC(C(F)(F)F)n3nc(C(=O)NC(C)C)cc3N2)cc1 (stereo not given),-0.35
Fc1ccc(-c2cnc3c(Cl)cc(C(F)(F)F)cc3n2)cc1,0.54
Cc1nc2ccccc2c2c1C(=O)N(c1ccccc1C(=O)OCC(=O)C(C)(C)C)C2=O,4.7*
COC(=O)c1ccccc1N(Cc1c(F)cccc1Cl)S(C)(=O)=O,0.38
Cc1cc(S(=O)(=O)Oc2c(Cl)cccc2Cl)cc(C)c1F,-0.24
O=C(Nc1ncnc2sc3c(c12)CCC3)c1ccc(F)cc1,1.8
CCCCOc1ccc(C2c3c(oc4ccccc4c3=O)C(=O)N2c2ccccn2)cc1OCC (stereo not given),4.6*
C=CCSc1nc2c(c(/C=C/c3ccccc3)c1C#N)CCC2,-0.68
CC(C)(CO)NC(=S)Nc1cccc(F)c1,-0.02
CC1=C(C(=O)OC(C)C)C(c2ccncc2)C2=C(CC(c3ccccc3)CC2=O)N1 (stereo not given),1.2
Cc1nc2c(ncn2-c2ccccc2)c(=O)n1NC(=O)CN(Cc1ccccc1)Cc1ccccc1,-0.78
Oc1ccccc1C1=Nc2ccccc2N=C(C(F)(F)F)C1,2.6
CCCCN1C(=O)C2(/C(=C(/O)c3ccc(C)cc3)C(=O)C(=O)N2CCCN(C)C)c2ccccc21 (stereo not given),1.8
CCOC(=O)C1=C(C)N=C2SCCC(=O)N2C1c1ccccc1 (stereo not given),-0.6
CN1c2ccccc2C(=O)/C(=C\Nc2ccc(F)c(Cl)c2)S1(=O)=O,-1.4
O=C1C=C(NC2Cc3ccccc3C2)CC(c2ccccc2)C1 (stereo not given),-0.9
O=C1CC(c2cccc(Cl)c2)Cc2nc(N3CCc4ccccc43)ncc21 (stereo not given),-0.39
SMILES,Dicer processing
COc1ccc(-c2nc(-c3ccc(Cl)cc3)no2)cc1OC,8.9
CCOCCOC(=O)C1=C(C)NC2=C(C(=O)CC(c3cccs3)C2)C1c1cccc(O)c1 (stereo not given),3.4*
CCCCOC(=O)C1=C(C)NC2=C(C(=O)CC(C)(C)C2)C1c1ccc(OC)cc1 (stereo not given),-0.08
CCOC(=O)c1cc(-n2cccc2)ccc1N1CCCCC1,-0.9
O=C(Nc1ccc2ccccc2n1)C1=Cc2cc(Cl)ccc2OC1,1.2
N#CCCN(Cc1cccs1)S(=O)(=O)c1cccs1,1.2
O=C(Nc1ccc2c(c1)OCO2)Oc1ccccc1,-0.16
CC(=O)Oc1ccc2oc3c(c2c1)C(=O)CCC3,4.8*
Cc1nn2c3c(cnc2c1-c1ccccc1)C(=O)CC(c1ccc(Cl)cc1)C3 (stereo not given),0.4
CCCCc1c(O)nc(SCCN(C)C)n(-c2ccccc2)c1=O,0.39
CCNC(=O)Nc1nc2ccccc2s1,4.4*
CC(C)(C)c1ccc(N=C(C#N)C2=C(O)c3ccccc3C2=O)cc1,3.1*
CC1=C(C(=O)OCCOc2ccccc2)C(c2ccc(Br)cc2)C2=C(CCCC2=O)N1 (stereo not given),-1
N/C(=N\NC(=S)Nc1ccccc1C(F)(F)F)c1ccccn1,4.3*
Cc1cnc(/N=C/NO)c(Br)c1,0.63
COc1cc2nc(NC(=O)c3ccc(C(C)(C)C)cc3)sc(=O)c2cc1OC,-1.2
CCOC(=O)C1=C(C)N=C2SCC(=O)N2C1c1cccc(OC)c1OC (stereo not given),-0.18
O=C1CC(c2nc3ccccc3n2CCc2ccccc2)CN1c1ccccc1 (stereo not given),4.3*
CCSc1sc(C(=O)OC)c2c1/C(=N/O)CC(C)(C)C2,2.5
CSc1ccccc1NC(=O)c1nn2c(c1Cl)NC(c1ccco1)CC2C(F)(F)F (stereo not given),4.4*
COc1ccc(OC)c(C(=O)c2oc3ccccc3c2NC(=O)CSc2ccccn2)c1,3.3*
NNC(=S)NCCc1ccc(Cl)cc1,4.5*
CCSc1nnc2c(n1)OC(c1ccc(N(C)C)cc1)Nc1ccccc1-2 (stereo not given),1.4
COc1ccc(C2Oc3ccccc3C=C2[N+](=O)[O-])cc1 (stereo not given),0.15
O=c1[nH]c(=O)n(CCc2ccccc2)c2c1CN(C1CCCCC1)CN2,1
